# Screening results as filed in PubChem BioAssay.
# TSG101-PTAP inh: blocks PTAP/TSG101 interaction to inhibit HIV-1 budding | Q99816 | 340,000 tested, under 10 active | Fluorescence polarization, FITC-PTAP peptide / Tsg101 binding | Potency, µM (titrated, usually from 115 µM), for the others: at the highest dose activity change, negative = inhibition, actives largely listed as inhibitors | AID 493005; active means well fitted inhibition curve with a large enough effect in the main read-out, with a control signal flat, not every such curve was filed as active; inconclusive means small, poorly fitted or top-dose-only effect, or effect the other way, or a change in a side signal; inactive means no such curve, though single readings can be large or run the other way; further: % of control where 0% means no effect
#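 Compounds were pin-transferred onto Tsg101 binding domain (10 uM final) in HEPES pH 7.5 buffer, then FITC-PTAP peptide was added at 50 nM final. After 20 min at RT, polarization reported peptide displacement across a qHTS concentration series.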
# Rango complex inh: Rango-importin beta binding inhibition. Q14974. Rango CFP/YFP FRET sensor + importin beta, 45 min. Potency, µM (highest dose often 92.2 µM), inactives show at the top dose inhibition of complex formation. 340,000 tested, 0.031% active. AID 540263; calls by dose curve;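 further: 0% = DMSO wells and 100% = buffer wells lacking importin beta; nearly all actives have a fitted effect of over 15% in size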
# Target sequence (Q14974 whole entry, looked up): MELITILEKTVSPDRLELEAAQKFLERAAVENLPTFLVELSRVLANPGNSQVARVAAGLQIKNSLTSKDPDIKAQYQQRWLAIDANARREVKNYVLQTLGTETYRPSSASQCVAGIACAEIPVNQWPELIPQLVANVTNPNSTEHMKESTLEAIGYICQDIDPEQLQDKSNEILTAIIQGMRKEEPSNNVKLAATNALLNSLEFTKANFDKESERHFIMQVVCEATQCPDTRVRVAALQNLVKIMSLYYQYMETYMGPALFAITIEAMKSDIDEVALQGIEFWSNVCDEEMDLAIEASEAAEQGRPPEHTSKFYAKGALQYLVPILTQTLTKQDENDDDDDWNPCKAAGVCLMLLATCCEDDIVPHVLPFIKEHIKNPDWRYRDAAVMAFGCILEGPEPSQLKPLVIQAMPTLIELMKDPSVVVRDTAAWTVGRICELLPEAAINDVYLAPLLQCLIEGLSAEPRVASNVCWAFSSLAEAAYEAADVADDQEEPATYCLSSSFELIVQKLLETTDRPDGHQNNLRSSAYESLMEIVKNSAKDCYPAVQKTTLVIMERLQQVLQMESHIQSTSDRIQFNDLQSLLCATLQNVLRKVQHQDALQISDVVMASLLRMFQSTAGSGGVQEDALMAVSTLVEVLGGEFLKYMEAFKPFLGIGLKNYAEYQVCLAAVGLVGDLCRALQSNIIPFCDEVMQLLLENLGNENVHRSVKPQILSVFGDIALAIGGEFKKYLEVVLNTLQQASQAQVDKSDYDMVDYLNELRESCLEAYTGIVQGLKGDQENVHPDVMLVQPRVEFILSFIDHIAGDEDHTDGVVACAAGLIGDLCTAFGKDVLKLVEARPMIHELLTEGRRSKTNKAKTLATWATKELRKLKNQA
#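 FRET biosensor (snurportin 1 IBB flanked by EYFP and cerulean), 50 nM, with compound 5 min, then 0.125 microM importin beta in PBS, 1 mM DTT, 0.02% Tween-20, 0.1% BSA. CFP/YFP ratio read after 45 min at room temperature; pre-read flags interference.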
# TDP1 block: TDP1 (human) enzyme inhibition; Q9NUW8; recombinant TDP1, AlphaScreen DNA substrate cleavage; Potency, µM (top dose mostly 130 µM), inactives show at the highest dose activity change, negative = inhibition, actives largely listed as inhibitors; 350,000 tested, 0.28% active; further: on the % scale 0 is the no-effect control and ±100 the full control effect; nearly all actives have a fitted effect of over 40% in size
#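 Steps: enzyme plus compound, 15 min RT; add biotin/phosphotyrosine-FITC oligonucleotide (15 nM final), react 5 min; add donor/acceptor beads (10 ug/ml final), 10 min; read AlphaScreen. Tdp1 at 1 nM final.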
# 12-LOX inh: ALOX12 (human) lipoxygenase inhibition. P18054. purified 12hLO, xylenol orange hydroperoxide absorbance. Potency, µM (top dose mostly 108 µM), inactives show at the top dose activity change, negative = inhibition, most hits filed as inhibitors. 580,000 tested, 1.1% active. AID 1671190; further: on the % scale 0 is the no-effect control and ±100 the full control effect
#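 Purified human 12hLO (150 nM final) in 25 mM Hepes, 0.01% Triton X-100, pH 7.0 was preincubated 15 min at room temperature with compound. Then 40 uM arachidonic acid was added, 30 min. Hydroperoxide was read by Fe-XO absorbance ratio 573/405 nm.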
# ClpP mod: qHTS Assay for Activators of ClpP | purified B. subtilis ClpP, FRET peptide cleavage, 20 min | AID 651965, 2013 | 340,000 tested, 1.9% active | ATP-dependent Clp protease proteolytic subunit (Bacillus subtilis (strain 168)), P80244 | Potency, µM (doses to about 57.5 µM), inactives show at the top dose activity change, negative = active; active means well fitted falling curve with a large enough effect; inconclusive means small, poorly fitted or top-dose-only effect; inactive means no such curve, though single readings can be large or run the other way; further: the source files actives as falling curves though it sought activators and does not explain the sign; nearly all actives have a fitted effect of over 65% in size
#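 Buffer: 100 mM Tris/HCl pH8, 100 mM KCl, 0.05% low protease BSA, 2.5% glycerol, 0.01% Tween-20. ClpP 10 microg/mL final; 20 min RT; delta FRET normalized to ADEP and DMSO controls.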
# Rango dissoc inh: prevents RanGTP from dissociating the Rango-importin beta complex. O95149+P62826. Biochemical FRET Rango-importin beta, RanGTP-induced dissociation. Potency, µM (doses to about 46.1 µM), inactives show at the highest dose activity change, negative = inhibition. 340,000 tested, 0.071% active. AID 540253; calls by dose curve; further: % of control where 0% means no effect; nearly all actives have a fitted effect of over 45% in size
#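 Rango FRET biosensor (snurportin-1 IBB flanked by N-terminal EYFP and C-terminal CFP10) at 0.1 uM, with 0.25 uM importin beta in PBS, 1mM DTT, 0.02% Tween-20, 0.1% BSA. 0.6 uM Ran, 2mM GTP and 0.2 uM RCC1 were then added for 45 min at room temperature. Inhibition read as loss of FRET rise.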
# The depositor's hits bear a star; ? = inconclusive; . = no result shown; ! = repeats disagree; [ ] = remark or other dose. Most compounds without a hit are left out; they make up all but 2.4% or so of the library. Unless noted, the call rests on the fitted dose curve; in most records, active means well fitted curve in the direction sought with a large enough effect; inconclusive means small, poorly fitted or top-dose-only effect, or another doubt; inactive means no such curve, though single readings can be large; an effect the other way counts as inactive or inconclusive. Potency means the concentration at half of the fitted maximal effect.
SMILES,TSG101-PTAP inh,Rango complex inh,TDP1 block,12-LOX inh,ClpP mod,Rango dissoc inh
O=C1CC(=O)N(Cc2ccccc2)C(=O)N1,1%,0%,.,?,-24%,-7%
CC(=O)Nc1ccc(OC(=O)N(C)c2ccccc2)cc1,0%,?,5%,10%,-1%,-2%
CN(C)C(CSS(=O)(=O)c1ccccc1)CSS(=O)(=O)c1ccccc1,.,.,.,0.71µM*,.,.
COCCOC(=O)c1c(N)n(Cc2ccccc2)c2nc3ccccc3nc12,-8%,?,-7%,0%,70%,?
COc1ccc(CNCCc2c[nH]c3ccccc23)cc1,.,.,.,0.63µM*,.,.
O=C1N(c2ccccn2)C[C@H]2CN(CC3CC3)CCN12,.,.,.,23%[176 µM],.,.
NC(Cc1cc(O)c(O)cc1O)C(=O)O (configuration not stated),.,.,0.18µM*,?,-1%,.
O=C(Nc1ccccc1)OC[C@H]1C[C@@H]2CCN1C[C@@H]2c1cc(C2CCCC2)nc(-c2ccncc2)n1,.,.,.,-9%,.,.
CC(=O)Nc1ccc(S(=O)(=O)N(C)CCOCc2ccccc2)cc1,0%,-1%,7%,-9%,22µM*,-20%
O=C1CC2CCN(CC3CCCC3)CC2CCN1 (configuration not stated),.,.,.,1%[12.5 µM],.,.
N[C@@H](Cc1cc(I)c(O)c(I)c1)C(=O)O,-1%,-1%,0%,0.51µM*!,0%,-4%
CC(=O)N1CCC2(CC1)CC(=O)c1cc(OCC(=O)N3CCC4(CC3)OCCO4)ccc1O2,-5%,3%,8%,1%,4%,-12%
CN(CCc1ccccn1)C[C@H]1CN2CC[C@H]1C[C@@H]2CNS(=O)(=O)c1ccc(Cl)cc1,.,.,.,15%,.,.
CCCC/C(=N/O)c1c(C)[nH]c2ccccc12,-5%,-2%,2%,32%,28µM*,3%
CC(C)CCOc1ccc(CCN)cc1,.,.,.,-24%,.,.
O=c1[nH]c(=S)[nH]c(O)c1CN1CCCCC1,-3%,0%,3%,-3%,-3%,4%
CCCCC/C(=N/O)c1c(C)[nH]c2ccccc12,2%,-3%,6%,2%,.,0%
CC(=O)N1C2CCC1CN(Cc1cccnc1)C2,.,.,.,14%[12.5 µM],.,.
CC(C)c1cccc(O)c(=O)c1,-4%,-1%,13%,14µM*!,-3%,5%
COc1ccc2c(c1)C1(CCN(C(=O)c3ccccc3Br)C1)C(=O)N2 (configuration not stated),.,.,.,32µM*,.,.
O=c1c2ccccc2nc(N2CCCC2)n1-c1ccc(Cl)cc1,-6%,-4%,0%,-6%,22µM*,0%
Cn1nc2n(c1=O)CCC(NC(=O)c1nn(C)c3ccccc13)CC2 (configuration not stated),.,.,.,15%,.,.
Cn1c(CN2CCC(C#N)(c3ccccc3)CC2)nnc1C1CC(N)C1 (configuration not stated),.,.,.,44%,.,.
CC(Cc1ccccc1)N(C)C (configuration not stated),.,.,2%,-30%,.,.
COc1cccc(CNCCc2c[nH]c3ccccc23)c1,-6%,1%,.,-23%,.,14%
SMILES,TSG101-PTAP inh,Rango complex inh,TDP1 block,12-LOX inh,ClpP mod,Rango dissoc inh
Nc1ccccc1C(=O)OCC(=O)Nc1ccc(Br)cc1F,0%,3%,0%,?,28µM*,0%
Nc1ccc2c(c1)Cc1ccccc1-2,-4%,-1%,5%,-4%,11µM*,0%
CC(C)N1C(=O)/C(=C/C=C/c2ccco2)C(=O)N(Cc2ccco2)C1=O,-2%,?,6%,?,-22%,-25%
COc1ccc(CCNCc2ccc(Cl)cc2)cc1,.,.,.,14µM*,.,.
COCCCNC(=O)c1c(NC(=O)c2ccccc2)n(Cc2ccccc2)c2nc3ccccc3nc12,6%,?,.,.,32µM*,?
COc1cc2[nH]c(=O)n(-c3ccccc3)c(=O)c2cc1OC,-1%,2%,2%,0%,25µM*,-9%
COCCOc1cc2c(cc1C=O)OCO2,.,.,.,-55%,.,.
N[C@@H](CCl)C(=O)O,-4%,-2%,5%[56.1 µM],-6%,0%,3%
COc1ccc(CN2C(=O)CC(=O)NC2=S)cc1,-2%,2%,-1%,45µM*,-1%,3%
COc1ccc(CCNCc2ccc(SC)cc2)cc1,4%,0%,1%,?,-7%,-10%
Cc1ncc2c(n1)C[C@@H]1CC[C@H]2N1,.,.,.,9%,.,.
COc1cc2[nH]c(=O)n(-c3cccc(Cl)c3)c(=O)c2cc1OC,-5%,-1%,7%,10%,28µM*,-13%
COC(=O)c1c(C)n(Cc2ccccc2)c2ccc(O)cc12,-8%,-3%,3%,16µM*!,.,11%
Cc1cccc(N2C(=O)/C(=C/N3CCN(C(=O)c4ccco4)CC3)C(=O)NC2=S)c1,0%,0%,1%,?,16µM*,-26%
CC(=O)c1c(O)n(-c2cccc(Cl)c2)c(=O)[nH]c1=O (tested in a mixture with another compound),-3%,?,1%,?,-1%,-6%
O=C(O)CSC(c1ccc(F)cc1)c1ccc(F)cc1,.,.,.,-22%,.,.
O=C(NC1CCSC1=O)c1ccco1 (configuration not stated),.,.,.,-1%,.,.
CCn1cc(C(=O)N(C)CC(=O)NC(C)(C)C)c2ccccc21,.,.,.,14%,.,.
CCCCCCn1c(N)c(C(=O)NCCN2CCOCC2)c2nc3ccccc3nc21,-2%,?,4%,51%,25µM*,?
Oc1ccccc1/C=N/NP(=S)(c1ccccc1)c1ccccc1,0%,-1%,5%,20%,1%,16%
CCn1cc(C(=O)N2CCOCC2)c2ccccc21,-3%,3%,-1%,-8%,-3%,15%
CC(C)CN1Cc2ccccc2-n2ccnc2C12CCN(C(=O)c1cccs1)CC2,.,.,.,17%,.,.
CCCCNC(=O)c1c(N)n(Cc2ccc3c(c2)OCO3)c2nc3ccccc3nc12,4%,?,-7%,1%[57.4 µM],10µM*,?
Cc1ccc(N/N=C/C=C/c2ccco2)cc1,-2%,?,.,?,13µM*,?
O=C(NC[C@H]1C[C@@H]2CCN1C[C@@H]2CN1CCN(c2ccccn2)CC1)c1ccc2c(c1)OCO2,.,.,.,27%,.,.
CC(O)C1C=CC=CC(=O)OC2CC3OC4C5OC5(C)CCC4(COC(=O)C4OC4(C)C(O)CO1)C2(C)C31CO1 (configuration not stated),1%,0%,.,32µM*,0%,5%
